# Data: publication PMC5700166
# Numbering of substitutions follows the chain as printed.
# How the values were obtained:
# Experiment in all cases: protein-binding microarray (PBM); PBM: ~300 nM protein, 6 mM HEPES pH 7.8, 80 mM KCl, 0.5 mM EDTA, 0.5 mM EGTA, 6% glycerol, 35 ng/ul poly-dIdC, 1% milk, 1 h, room temperature; Ap Aiptasia and Nv Nematostella (sea anemones) / Co Capsaspora / Aq Amphimedon (sponge) / Dm Drosophila / Hu human; RHD is the Rel homology domain; high values mean tight binding
# Details in all cases: dsDNA, one strand shown
# [1] = target: T1, GST-Ap-NF-kB RHD (Exaiptasia pallida (Aiptasia), UniProt A0A913YAJ5 2-422)
# T1 sequence: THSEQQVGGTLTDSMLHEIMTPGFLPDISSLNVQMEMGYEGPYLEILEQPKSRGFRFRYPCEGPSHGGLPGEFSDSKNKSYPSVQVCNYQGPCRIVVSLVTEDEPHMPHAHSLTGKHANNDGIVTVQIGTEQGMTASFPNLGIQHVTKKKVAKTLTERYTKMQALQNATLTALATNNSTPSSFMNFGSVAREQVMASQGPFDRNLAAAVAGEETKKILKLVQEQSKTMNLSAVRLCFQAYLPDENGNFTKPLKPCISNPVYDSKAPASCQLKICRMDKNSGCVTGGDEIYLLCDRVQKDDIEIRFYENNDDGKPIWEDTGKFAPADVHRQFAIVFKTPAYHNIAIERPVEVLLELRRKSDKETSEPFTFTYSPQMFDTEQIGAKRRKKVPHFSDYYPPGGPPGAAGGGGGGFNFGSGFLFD
# [2] = target: T2, GST-Nv-NF-kB (Cys allele) (Nematostella vectensis, UniProt E5G601 2-411)
# T2 sequence: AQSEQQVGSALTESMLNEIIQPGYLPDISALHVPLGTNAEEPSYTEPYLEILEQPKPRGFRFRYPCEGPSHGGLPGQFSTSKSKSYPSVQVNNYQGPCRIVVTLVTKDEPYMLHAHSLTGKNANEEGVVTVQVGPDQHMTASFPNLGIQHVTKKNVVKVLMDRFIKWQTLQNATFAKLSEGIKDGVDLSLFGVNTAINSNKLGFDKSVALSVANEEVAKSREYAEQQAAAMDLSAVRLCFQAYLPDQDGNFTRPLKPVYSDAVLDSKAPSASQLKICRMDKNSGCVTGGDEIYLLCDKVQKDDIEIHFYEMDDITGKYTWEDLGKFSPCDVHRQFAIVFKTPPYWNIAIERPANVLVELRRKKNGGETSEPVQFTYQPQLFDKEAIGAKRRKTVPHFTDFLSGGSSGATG
# [3] = target: T3, GST-Nv-NF-kB (Ser allele) (Nematostella vectensis, UniProt A7UNT2 2-411)
# T3 sequence: T2 sequence with Q21R, C66S, S207N, E215Q, V217A, E225K, A268E, D399E
# [4] = target: T4, GST-Co-NF-kB (Capsaspora owczarzaki, UniProt F1ARL5 200-546)
# T4 sequence: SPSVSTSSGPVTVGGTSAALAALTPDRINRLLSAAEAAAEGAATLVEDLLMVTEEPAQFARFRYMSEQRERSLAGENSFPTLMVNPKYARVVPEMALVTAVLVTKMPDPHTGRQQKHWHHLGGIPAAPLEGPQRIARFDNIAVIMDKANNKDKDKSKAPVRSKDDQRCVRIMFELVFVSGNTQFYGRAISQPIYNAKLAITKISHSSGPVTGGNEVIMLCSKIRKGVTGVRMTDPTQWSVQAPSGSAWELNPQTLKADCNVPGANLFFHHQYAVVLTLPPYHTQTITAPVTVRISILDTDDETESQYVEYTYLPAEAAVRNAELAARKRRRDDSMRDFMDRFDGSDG
# [5] = target: T5, GST-Dm-Relish (Drosophila melanogaster, UniProt Q94527 99-473)
# T5 sequence: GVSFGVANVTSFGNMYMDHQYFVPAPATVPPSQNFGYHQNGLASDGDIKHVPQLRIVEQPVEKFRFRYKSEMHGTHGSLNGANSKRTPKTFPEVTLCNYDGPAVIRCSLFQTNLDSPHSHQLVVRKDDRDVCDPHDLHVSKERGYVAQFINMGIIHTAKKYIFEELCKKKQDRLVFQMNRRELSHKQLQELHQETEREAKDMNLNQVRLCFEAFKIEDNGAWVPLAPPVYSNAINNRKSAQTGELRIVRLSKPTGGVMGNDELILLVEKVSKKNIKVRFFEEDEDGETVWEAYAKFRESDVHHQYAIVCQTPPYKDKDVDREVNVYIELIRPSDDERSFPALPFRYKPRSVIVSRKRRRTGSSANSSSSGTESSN
# [6] = target: T6, GST-Aq-NF-kB (Amphimedon queenslandica, UniProt A9Y5G7 2-389)
# T6 sequence: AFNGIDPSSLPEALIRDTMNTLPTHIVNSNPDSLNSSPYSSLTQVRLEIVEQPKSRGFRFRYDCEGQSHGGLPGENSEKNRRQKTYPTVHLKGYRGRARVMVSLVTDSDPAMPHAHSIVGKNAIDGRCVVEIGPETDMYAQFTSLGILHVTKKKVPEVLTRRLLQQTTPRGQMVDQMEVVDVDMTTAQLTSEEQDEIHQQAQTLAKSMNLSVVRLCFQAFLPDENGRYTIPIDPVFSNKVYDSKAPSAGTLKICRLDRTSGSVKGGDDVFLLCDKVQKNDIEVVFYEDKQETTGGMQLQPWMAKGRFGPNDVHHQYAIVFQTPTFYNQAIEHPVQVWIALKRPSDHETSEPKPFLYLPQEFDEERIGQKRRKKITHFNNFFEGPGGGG
# [7] = target: GST-Hu-p50 (Homo sapiens, UniProt P19838 7-356)
# Chain of GST-Hu-p50 (P19838 7-356): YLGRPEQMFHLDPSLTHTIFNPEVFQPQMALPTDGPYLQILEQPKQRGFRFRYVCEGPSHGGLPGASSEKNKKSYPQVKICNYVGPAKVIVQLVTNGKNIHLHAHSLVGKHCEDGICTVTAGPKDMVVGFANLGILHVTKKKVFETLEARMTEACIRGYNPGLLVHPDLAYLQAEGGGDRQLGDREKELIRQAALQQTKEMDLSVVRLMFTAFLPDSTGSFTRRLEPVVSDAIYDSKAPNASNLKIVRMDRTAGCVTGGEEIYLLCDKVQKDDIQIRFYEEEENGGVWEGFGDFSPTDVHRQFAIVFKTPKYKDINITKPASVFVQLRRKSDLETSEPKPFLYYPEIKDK
Sequence,binding signal [1] [z-score],binding signal [2] [z-score],binding signal [3] [z-score],binding signal [4] [z-score],binding signal [5] [z-score],binding signal [6] [z-score],binding signal [7] [z-score]
CCGATTAACATCAAGGTTCCCCCTGATGTTAATCGGGTCTTGATTCGCTTGACGCTGCTG,8.03,6.89,7.86,9.24,5.67,5.62,5.92
CCGATTAACATCAGGGGGACAACTGATGTTAATCGGGTCTTGATTCGCTTGACGCTGCTG,5.19,5.15,4.83,6.16,3.66,4.24,4.46
CCGATTAACATCAACGTCCCCCCTGATGTTAATCGGGTCTTGATTCGCTTGACGCTGCTG,5.15,3.81,4.61,5.29,4.4,4.66,3.74
CCGATTAACATCAAAACATTCCCTGATGTTAATCGGGTCTTGATTCGCTTGACGCTGCTG,3.1,5.46,4.94,4.18,3.87,6.04,3.88
CCGATTAACATCAGAAAACCCCCTGATGTTAATCGGGTCTTGATTCGCTTGACGCTGCTG,10.8,10,11,4.05,10,8.84,8.24
CCGATTAACATCACCCCATCCCCTGATGTTAATCGGGTCTTGATTCGCTTGACGCTGCTG,4.19,2.64,4.17,2.99,2.37,3.17,3.3
CCGATTAACATCAGGGAATAACCTGATGTTAATCGGGTCTTGATTCGCTTGACGCTGCTG,4.4,6.79,6.75,2.13,8.23,7.2,5.21
CCGATTAACATCACACAATCCCCTGATGTTAATCGGGTCTTGATTCGCTTGACGCTGCTG,6.64,6.65,8.71,2.94,3.98,4.86,5.87
CCGATTAACATCAGGATGCCCCCTGATGTTAATCGGGTCTTGATTCGCTTGACGCTGCTG,4.93,4.06,2.93,1.55,4.63,5.09,4.35
CCGATTAACATCAATATTCCCCCTGATGTTAATCGGGTCTTGATTCGCTTGACGCTGCTG,8.39,9.05,10,10.4,6.05,7.05,7.24
CCGATTAACATCAGGGGAACCCATGATGTTAATCGGGTCTTGATTCGCTTGACGCTGCTG,7.48,5.77,6.55,4.47,8.55,4.7,4.58
CCGATTAACATCACCCATTTCCCTGATGTTAATCGGGTCTTGATTCGCTTGACGCTGCTG,2.51,3.07,3.99,3,1.35,2.52,2.57
CCGATTAACATCACCTTTCCCCCTGATGTTAATCGGGTCTTGATTCGCTTGACGCTGCTG,6.53,6.31,7.29,9.42,2.89,4.77,5.65
CCGATTAACATCAAAAGGGAATTTGATGTTAATCGGGTCTTGATTCGCTTGACGCTGCTG,3.2,6.76,7.17,1.41,4.25,4.96,5.13
CCGATTAACATCACGGGGGGTACTGATGTTAATCGGGTCTTGATTCGCTTGACGCTGCTG,5.05,3.22,3.15,4.54,3.63,3.58,3.25
CCGATTAACATCAGGGGGGTAAATGATGTTAATCGGGTCTTGATTCGCTTGACGCTGCTG,4.89,4.22,4.83,7.69,4.17,4.53,4.35
CCGATTAACATCAAATTTCCCATTGATGTTAATCGGGTCTTGATTCGCTTGACGCTGCTG,2.36,4.83,4.27,3.32,2.68,4.29,3.86
CCGATTAACATCAGGGGGATGCATGATGTTAATCGGGTCTTGATTCGCTTGACGCTGCTG,4.72,4.49,5.56,4.12,3.39,3.86,4.84
CCGATTAACATCAAAAACTCCCTTGATGTTAATCGGGTCTTGATTCGCTTGACGCTGCTG,5.39,7.94,7,1.96,6.3,7.5,5.92
CCGATTAACATCAAACTTCCCCTTGATGTTAATCGGGTCTTGATTCGCTTGACGCTGCTG,6.88,9.28,9.81,5.46,7.55,7.66,6.98
CCGATTAACATCAAAAAACCCCTTGATGTTAATCGGGTCTTGATTCGCTTGACGCTGCTG,8.1,8.78,7.86,2.05,8.96,8,7.64
CCGATTAACATCAGGGGGATTACTGATGTTAATCGGGTCTTGATTCGCTTGACGCTGCTG,8.76,7.64,8.21,5.85,9.03,6.92,7.22
CCGATTAACATCAGGGGGAATACTGATGTTAATCGGGTCTTGATTCGCTTGACGCTGCTG,8.15,8.32,8.65,9.18,7.69,6.87,6.83
CCGATTAACATCACGGTATTCCCTGATGTTAATCGGGTCTTGATTCGCTTGACGCTGCTG,4.35,3.63,3.91,3.34,6.53,6,1.52
